# Laboratory results published in article PMC11006913.
# Substitutions are numbered along the chain they refer to.
# Tests used:
# Assay in all cases: PBM; 200 nM protein, PBS
# Conditions in all cases: dsDNA, one strand shown
# [1] = molecular target: T1, SIX6 (Homo sapiens, UniProt O95475 114-200, T165P)
# T1 sequence: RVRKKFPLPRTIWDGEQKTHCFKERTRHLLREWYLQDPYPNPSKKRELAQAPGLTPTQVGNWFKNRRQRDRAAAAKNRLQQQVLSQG
# [2] = molecular target: T2, NKX2-4 (Homo sapiens, UniProt Q9H2Z4 175-261, P217L)
# T2 sequence: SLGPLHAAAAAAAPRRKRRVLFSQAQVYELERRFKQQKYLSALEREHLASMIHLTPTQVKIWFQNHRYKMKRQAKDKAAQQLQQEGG
# [3] = molecular target: T3, NKX2-4 (Homo sapiens, UniProt Q9H2Z4 175-261, T231S)
# T3 sequence: T2 sequence with L43P, T57S
# [4] = molecular target: T4, NKX2-4 (Homo sapiens, UniProt Q9H2Z4 175-261)
# T4 sequence: T2 sequence with L43P
# [5] = molecular target: T5, NKX2-4 (Homo sapiens, UniProt Q9H2Z4 175-261, R246Q)
# T5 sequence: T2 sequence with L43P, R72Q
# [6] = molecular target: PITX2 (Homo sapiens, UniProt Q99697 72-157)
# [7] = molecular target: CRX (Homo sapiens, UniProt O43186 26-111, R41L)
# CRX, sequence (O43186 26-111 R41L): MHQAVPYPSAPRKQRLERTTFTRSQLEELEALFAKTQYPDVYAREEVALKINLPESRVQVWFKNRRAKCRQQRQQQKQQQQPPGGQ
sequence,measurement,setting,value
CCAGGTCC,binding signal,[1],"8.71 upbm affinity estimate (log intensity, higher = more binding, comparable within an allelic series)"
CCCCGGCG,binding signal,[2],"9.5 upbm affinity estimate (log intensity, higher = more binding, comparable within an allelic series)"
same,binding signal,[3],"9.48 upbm affinity estimate (log intensity, higher = more binding, comparable within an allelic series)"
same,binding signal,[4],"9.57 upbm affinity estimate (log intensity, higher = more binding, comparable within an allelic series)"
same,binding signal,[5],"9.55 upbm affinity estimate (log intensity, higher = more binding, comparable within an allelic series)"
AATTAATC,binding signal,[6],"12.4 upbm affinity estimate (log intensity, higher = more binding, comparable within an allelic series)"
same,binding signal,[7],"12.5 upbm affinity estimate (log intensity, higher = more binding, comparable within an allelic series)"
